From PubChem
Most compounds without a hit are left out; they make up all but 19% or so of the library.
HT1080-NT tox: kills 2HG-producing HT-1080-NT fibrosarcoma cells; HT-1080-NT fibrosarcoma viability, CellTiter-Glo ATP luminescence, 48 h; Potency, µM (doses to about 46.1 µM), for inactives: top-dose activity, negative = less viability, usual class: cytotoxic; actives 1.6% (n = 360,000); AID 686970;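 note: NT is the 2HG producing partner of a matched IDH1 knockdown line; potency is the fitted concentration of half-maximal effect; 0% = DMSO-treated cells and -100% = media-only wells without cells; nearly all actives have a fitted effect of over 55% in size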
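HT-1080-NT fibrosarcoma cells (2HG-overproducing), 750 cells/well in RPMI with 5% FBS, dosed after 2 h and incubated 48 h at 37C. CellTiter-Glo luminescence normalized to DMSO and no-cell wells; concentration-response curves fitted and classed.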
HT1080 IDH1KD tx: HT-1080 IDH1 knockdown cell toxicity (counter line); HT-1080 IDH1 knockdown viability, ATP luminescence, 48 h; Potency, µM (doses to about 46.1 µM), inactives show at the highest dose activity, negative = toxicity, hits mostly cytotoxic; actives 2% (n = 360,000);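 note: potency is the fitted concentration of half-maximal effect; 0% = DMSO wells and -100% = cell-free medium wells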
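Viability of IDH1-knockdown HT-1080 fibrosarcoma cells was assessed by CellTiter-Glo after 48 h at 37 °C with titrated compound; concentration-effect curves were classified by fit quality and response size.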
TDP1 cell CPT: growth inhibition of DT40 Tdp1-/-;hTDP1 cells with camptothecin (screen for TDP1 inhibitors) | chicken DT40 Tdp1-/-;hTDP1 cells + 20 nM CPT, ATP luminescence, 48 h | Potency, µM (doses to about 46.2 µM), inactives show top-dose activity change, negative = growth inhibition, most hits filed as inhibitors | actives 12% (n = 420,000) | AID 686979; note: potency is the fitted concentration of half-maximal effect; nearly all actives have a fitted effect of over 55% in size
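Cell growth measured by CellTiter-Glo luminescence after a minimum 48 h, 37 C compound exposure with 20 nM CPT in Tdp1-knockout DT40 cells stably expressing hTDP1, seeded 400/well; qHTS titration format.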
TDP1 cell noCPT: qHTS for Inhibitors of human tyrosyl-DNA phosphodiesterase 1 (TDP1): qHTS in cells in absence of CPT | DT40 Tdp1-/- hTDP1 cells, no CPT, ATP luminescence, 48 h | Potency, µM (series often up to 46.2 µM), inactives show at the highest dose activity change, negative = growth inhibition, actives largely listed as inhibitors | actives 15% (n = 420,000); note: potency is the fitted concentration of half-maximal effect; nearly all actives have a fitted effect of over 55% in size
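Chicken DT40 Tdp1-/- cells stably complemented with human TDP1 were seeded at 400 cells/well with DMSO in place of 20 nM camptothecin. After compound pinning, cells grew at least 48 hr at 37 °C; viability read by CellTiter-Glo luminescence.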
IL1B secr inh: inhibitors of inflammasome signaling (IL-1 beta secretion). activity change, % at 57.5 µM. THP-1 LPS/ATP IL-1B secretion, AlphaLISA, 16 h; hits give low values. actives 4.7% (n = 360,000); in the data active = activity change below about -50%; inconclusive = mostly about -30% to -49%
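THP-1 cells pretreated 1 hr with compounds (up to 57.5 uM final), then stimulated with LPS (250 ng/mL final) plus ATP (1.25 mM final); secreted IL-1B measured by AlphaLISA after 16 hr, decreased signal indicating inhibition.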
Numbers without * were called inactive; [ ] = another dose, or the depositor's remark. Unless noted, calls come from the whole dose curve; as a rule, active = well fitted curve in the direction sought with a large enough effect; inconclusive = small, poorly fitted or top-dose-only effect, or another doubt; inactive = no such curve, though single readings can be large; an effect the other way counts as inactive or inconclusive. Unless noted, % is set by controls: 0 for no effect and ±100 for the full control effect.

`OC1O[C@H](c2ccc3c(c2)OCO3)[C@H]2CO[C@H](c3ccc4c(c3)OCO4)[C@@H]12` (stereo partly specified) gave HT1080-NT tox 0%, HT1080 IDH1KD tx 0%, TDP1 cell CPT inconclusive, TDP1 cell noCPT 21µM* and IL1B secr inh 5.
For c1ccc(COc2ccc(-c3csnn3)cc2)cc1 the results were HT1080-NT tox 21%, HT1080 IDH1KD tx 5%, TDP1 cell CPT -14%, TDP1 cell noCPT 2% and IL1B secr inh -26.
CCCCN1CC(c2nc3ccccc3n2CCCCOc2ccccc2C)CC1=O (stereo unspecified) was read as TDP1 cell CPT 7.3µM* and TDP1 cell noCPT 5.8µM*.
For COc1cc2c(cc1OC)C(=O)N1[C@H]3c4ccccc4OC[C@@H]3[C@H](c3ccccc3)[C@]1(C)C(=O)N2 the results were HT1080-NT tox 4%, HT1080 IDH1KD tx -15%, TDP1 cell CPT inconclusive, TDP1 cell noCPT 15µM* and IL1B secr inh inconclusive.
CCC(COC)NC(=O)c1cnn(-c2ncc3c(n2)-c2ccccc2CC3)c1C (stereo unspecified) was read as TDP1 cell CPT -3%[9.04 µM] and TDP1 cell noCPT inconclusive.
`CCN(CC)S(=O)(=O)c1cc(NC(=S)NC(=O)C2CCCC2)ccc1C` gave HT1080-NT tox -11%, HT1080 IDH1KD tx -19%, TDP1 cell CPT 23µM*, TDP1 cell noCPT 18µM* and IL1B secr inh -18.
COc1ccc2c(c1)CCc1c(C(=O)Nc3c(C)nn(Cc4ccc(Cl)cc4)c3C)noc1-2 was read as TDP1 cell CPT 21µM* and TDP1 cell noCPT 21µM*.
Screening CCCCCCCOc1ccc(OC(=O)c2cccnc2)cc1 returned HT1080-NT tox 1%, HT1080 IDH1KD tx 6%, TDP1 cell CPT 5.2µM*, TDP1 cell noCPT 8.2µM* and IL1B secr inh 9.
`CC(C)CC1COC(=O)N1` (stereo unspecified) gave HT1080-NT tox 16%, HT1080 IDH1KD tx 12%, TDP1 cell CPT inconclusive, TDP1 cell noCPT -7% and IL1B secr inh -8.
CC1=C(C(=O)N2CCOCC2)C(c2ccc(C)cc2)NC(=S)N1 (stereo unspecified) was read as HT1080-NT tox 6%, HT1080 IDH1KD tx 14%, TDP1 cell CPT -6%, TDP1 cell noCPT -1% and IL1B secr inh 4.
Cc1cccc(-c2c(NC(=O)c3ccco3)oc3c(C)cccc3c2=O)c1 was read as HT1080-NT tox 12%, HT1080 IDH1KD tx 23%, TDP1 cell CPT inconclusive, TDP1 cell noCPT 26µM* and IL1B secr inh -9.
CN(C)c1ccc(C(CNC(=O)c2ccc(C(C)(C)C)cc2)N2CCCC2)cc1 (stereo unspecified) was read as TDP1 cell CPT 13µM* and TDP1 cell noCPT 7.3µM*.
For CC1(C)CC2(CCO1)OC(=O)CC2C(=O)Nc1ccc(Cl)cc1[N+](=O)[O-] (stereo unspecified) the results were HT1080-NT tox 10%, HT1080 IDH1KD tx -3%, TDP1 cell CPT inconclusive, TDP1 cell noCPT -1% and IL1B secr inh 7.
O=C(c1cccc(F)c1)N1CCC2(CC1)CN(Cc1ccccc1)C2 was read as TDP1 cell CPT -3% and TDP1 cell noCPT -7%.
`O=C(Oc1ccccc1)N1CCC2(CCCN(c3ncccn3)C2)CC1` gave TDP1 cell CPT -25% and TDP1 cell noCPT 18µM*.
For CCOC(=O)/C=C1/SCC(=O)N1CC(=O)Nc1cccc(F)c1 the results were HT1080-NT tox 0%, HT1080 IDH1KD tx 1%, TDP1 cell CPT -20%, TDP1 cell noCPT -25% and IL1B secr inh -13.
For N=C1C2=C3Sc4ccccc4N3CCCC2=NN1c1cccc(S(=O)(=O)O)c1 the results were HT1080-NT tox 20%, HT1080 IDH1KD tx 16%, TDP1 cell CPT -1%, TDP1 cell noCPT -9% and IL1B secr inh 7.
`Cc1nnc(NC(=O)CCS(=O)(=O)c2ccccc2)s1` gave HT1080-NT tox inconclusive, HT1080 IDH1KD tx inconclusive, TDP1 cell CPT 16µM*, TDP1 cell noCPT inconclusive and IL1B secr inh -93*.
O=C1CSC(=S)N1Cc1ccccc1 was read as HT1080-NT tox -3%, HT1080 IDH1KD tx -8%, TDP1 cell CPT inconclusive, TDP1 cell noCPT 21µM* and IL1B secr inh -10.
Screening Oc1ccccc1C=NNC(=S)NC1CC2C=CC1C2 (stereo unspecified) returned HT1080-NT tox -7%, HT1080 IDH1KD tx inconclusive, TDP1 cell CPT inconclusive, TDP1 cell noCPT inconclusive and IL1B secr inh 118.
For COc1ccc(C2=NN(C(=O)c3cccc([N+](=O)[O-])c3)C(c3cccc([N+](=O)[O-])c3)C2)cc1 (stereo unspecified) the results were HT1080-NT tox -4%, HT1080 IDH1KD tx -13%, TDP1 cell CPT 3%, TDP1 cell noCPT -14% and IL1B secr inh -4.
Cc1csc(CN(C)C(=O)c2cn(Cc3cccc4ccccc34)nn2)n1 was read as HT1080-NT tox -4%, HT1080 IDH1KD tx -1%, TDP1 cell CPT inconclusive, TDP1 cell noCPT inconclusive and IL1B secr inh inactive.
NC(=O)CSc1nnnn1-c1ccccc1Cl was read as HT1080-NT tox 9%, HT1080 IDH1KD tx 16%, TDP1 cell CPT 2%, TDP1 cell noCPT -18% and IL1B secr inh -4.
`CC(C)Oc1ccc(Br)cc1/C=N\NC(N)=S` gave HT1080-NT tox -17%, HT1080 IDH1KD tx -11%, TDP1 cell CPT inconclusive, TDP1 cell noCPT 16µM* and IL1B secr inh -27.
For CCOc1ccc(NC(=O)C2CC(=O)N(c3ccc(C(C)C)cc3)C2)cc1 (stereo unspecified) the results were TDP1 cell CPT -2% and TDP1 cell noCPT -4%.
For COC(=O)c1cc(NC(=O)c2cc3c(-c4ccccc4F)nn(C)c3s2)cc(C(=O)OC)c1 the results were TDP1 cell CPT 3.3µM* and TDP1 cell noCPT inconclusive.
Cc1ccc(C(=O)CSc2nc3cc(C(=O)NC4CCCC4)ccc3c(=O)n2CC2CCCO2)c(C)c1 (stereo unspecified) was read as TDP1 cell CPT 10µM* and TDP1 cell noCPT inconclusive.
